Experimental data: PubChem BioAssay (Tox21)
Records with an inconclusive call do not appear. Unmarked numbers belong to inactive results. Active and inactive are the calls of the source. Calls follow the shape of the dose curve; as a rule, active = well fitted activation curve with a large enough effect in the signal ratio in the repeat runs (not every such curve was filed as active); inconclusive = weak or mixed curves, or effect the other way; inactive = no such curve, though single readings can be large or run the other way; the % refers to the signal ratio.

Molecular target: Peroxisome proliferator-activated receptor gamma (Homo sapiens) (UniProt P37231)
Assay: qHTS assay to identify small molecule agonists of the peroxisome proliferator-activated receptor gamma (PPARg) signaling pathway (AID 743094)
Conditions: HEK293H PPARg-UAS-bla, beta-lactamase FRET ratio, 17 h; series mostly up to 57 µM; activation: at the top concentration
Description: U.S. Tox21 Program National Center for Advancing Translational Sciences [NCATS] NIH Chemical Genomics Center [NCGC] U.S. Environmental Protection Agency [EPA] National Institutes of Environmental Health Sciences [NIEHS] National Toxicology Program [NTP] U.S. Food and Drug Administration [FDA] Tox21 Assay Overview: The peroxisome proliferator-activated receptors (PPARs) are lipid-activated transcription factors of the nuclear receptor superfamily with three distinct subtypes namely PPAR alpha, PPAR delta (also called PPAR beta) and PPAR gamma (PPARg). All these subtypes heterodimerize with Retinoid X receptor (RXR) and these heterodimers regulate transcription of various genes. PPAR-gamma receptor (glitazone receptor) is involved in the regulation of glucose and lipid metabolism. To identify the compounds that activate PPAR-gamma signaling, GeneBLAzer PPAR gamma UAS-bla HEK293H cell line (Invitrogen, Carlsbad, CA, USA) containing a beta-lactamase reporter gene under control of the control of an upstream activator sequence (UAS) stably integrated into HEK293H cells was used to screen Tox21 compound library.
Tox21 Assay Protocol Summary: PPARg-bla cells were dispensed at 3000 cells/6uL/well in 1536-well black wall/clear bottom plates using a Multidrop Combi (Thermo Fisher Scientific, Waltham, MA) dispenser. After the assay plates were incubated at 37C and 5% CO2 for 5 h, 23 nL of compounds dissolved in DMSO, positive controls or DMSO only was transferred to the assay plate by a Pintool station (Kalypsys, San Diego, CA). The assay plates were incubated at 37C for 17 h. After 1 uL of LiveBLAzerTM B/G FRET substrate was added using a Bioraptr Flying Reagent Dispenser (FRD) workstation (Beckman Coulter, Indianapolis, IN, USA), the plates were incubated at room temperature for 1 h, and fluorescence intensity was measured by an Envision plate reader (PerkinElmer, Shelton, CT).
% is scaled to controls: 0 for no effect and ±100 for the full control effect; potency is read from the fitted curve at half-maximal effect.

Sequence of Peroxisome proliferator-activated receptor gamma (Homo sapiens) (P37231 whole entry, looked up): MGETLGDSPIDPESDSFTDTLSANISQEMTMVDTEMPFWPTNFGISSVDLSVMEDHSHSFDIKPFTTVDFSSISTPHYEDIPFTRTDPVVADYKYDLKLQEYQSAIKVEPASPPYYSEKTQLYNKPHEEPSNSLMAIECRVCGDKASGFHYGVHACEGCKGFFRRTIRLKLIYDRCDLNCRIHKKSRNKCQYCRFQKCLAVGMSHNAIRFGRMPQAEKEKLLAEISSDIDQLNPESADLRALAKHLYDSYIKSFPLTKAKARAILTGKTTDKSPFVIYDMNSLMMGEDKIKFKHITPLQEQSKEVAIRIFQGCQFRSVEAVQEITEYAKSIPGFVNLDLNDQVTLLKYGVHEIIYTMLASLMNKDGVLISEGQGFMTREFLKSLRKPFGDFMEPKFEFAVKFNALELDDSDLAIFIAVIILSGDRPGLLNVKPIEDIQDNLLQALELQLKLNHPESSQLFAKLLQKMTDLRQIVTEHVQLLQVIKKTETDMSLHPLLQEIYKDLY

Structure (SMILES)	activation	Potency
CC(C)(C)OCC1CO1 (stereo not given)	5.57% [at 78.9 µM]	–
C/C=C/C(=O)CC	2.9% [at 15.1 µM]	–
C[N+]1(CC2COC(c3ccccc3)(C3CCCCC3)O2)CCCCC1 (stereo not given)	-5.65%	–
N=c1ccn2c(n1)O[C@H]1[C@H](O)[C@@H](CO)O[C@H]12	–	inactive
Cc1cc(C(=O)O)ccc1[N+](=O)[O-]	1.55%	–
CCCCCCCCO[C@@H]1O[C@H](CO)[C@@H](O)[C@H](O)[C@H]1O	0.391%	–
COc1cc(Cl)c(OC)cc1N	0.474%	–
CCCCOC(=O)CCCCCCCC(=O)OCCCC	-0.886%	–
CC(CSC(=O)c1ccccc1)C(=O)N1C[C@@H](Sc2ccccc2)C[C@H]1C(=O)O (stereo not given in full)	1.35%	–
COC(=O)C1=C(C)NC(COC(N)=O)=C(C(=O)OC(C)C)C1c1cccc(Cl)c1Cl (stereo not given)	–	21.3 µM (active)
C[N+](C)(C)CCOC(=O)CCC(=O)OCC[N+](C)(C)C	-1.91%	–
CCOC(=O)C1=C[C@]2(CC)CCCN3CCc4c(n1c1ccccc41)[C@@H]32	–	inactive
O=C(O)c1ccc(S(=O)(=O)O)cc1C(=O)O	-8.99% [at 78.9 µM]	–
CC1=CC[C@H](C(C)C)C=C1	-2.72%	–
COC(C)OC	0.751%	–
CCn1cc(C(=O)O)c(=O)c2cnc(N3CCNCC3)nc21	-2.53% [at 26.2 µM]	–
CN(C)CCN(Cc1ccc(Cl)cc1)c1ccccn1	-9.11% [at 26.2 µM]	–
CCCCCCCC/C=C\CCCCCCCC(=O)OCC	-2.16%	–
O=C(Cl)c1cc(C(=O)Cl)cc(C(=O)Cl)c1	4.29%	–
S=C([S-])NCCNC(=S)[S-].[Mn+2]	-7.97%	–

Structure (SMILES)	activation	Potency
CC(C)(CO)[N+](=O)[O-]	-0.872%	–
O=P(O)(OCc1ccccc1)OCc1ccccc1	-9.19%	–
OCCNCc1ccccc1	0.0293%	–
CC(=O)c1cccc([N+](=O)[O-])c1	-0.758%	–
CC(C)=CCC/C(C)=C/CC/C(C)=C/CO	-14.5%	–
CNCCCCOc1ccccc1Cc1ccccc1	-9.54%	–
C=CCOc1ccccc1OCC(O)CNC(C)C (stereo not given)	0.79% [at 26.2 µM]	–
Nc1ncn([C@H]2C[C@H](O)[C@@H](CO)O2)c(=O)n1	-6.95%	–
C1CCCNCCC1	7.59%	–
O=C(Nc1ccccc1)c1ccccc1O	-6.07%	–
Cc1[nH]c(C)c(Cl)c(=O)c1Cl	0.532%	–
Brc1c2ccccc2cc2ccccc12	–	49.5 µM (active)
Cc1ccc(N=Nc2c(O)c(C(=O)O)cc3ccccc23)c(S(=O)(=O)O)c1	-5.65%	–
CCCCCCCN	-1.64% [at 78.9 µM]	–
C[C@@H](c1ncncc1F)C(O)(Cn1cncn1)c1ccc(F)cc1F (stereo not given in full)	0.63%	–
C#CCN(C)CCCOc1ccc(Cl)cc1Cl	0.506%	–
CCOC(=O)c1cccnc1	3.18%	–
Brc1c2ccccc2c(Br)c2ccccc12	–	1.98 µM (active)
CC(=O)c1ccc2c(c1)N(CCCN(C)C)c1ccccc1S2	-9.98% [at 26.2 µM]	–
C=C1[C@H]2CC[C@@H]3[C@H]2C(C)(C)CCC[C@]13C	0.0521%	–
